Data as given in PubChem BioAssay AID1851 (National Center for Advancing Translational Sciences (NCATS), 2009).
Among all 16,000 compounds or so, about 5,100 (32%) were called active. Inconclusive results (about 25%) are left out. The list shows a part of the results. Unmarked numbers belong to inactive results. Calls come from the whole dose curve; as a rule, active = well fitted curve in the direction sought with a large enough effect; inconclusive = small, poorly fitted or top-dose-only effect, or effect the other way; inactive = no such curve, though single readings can be large or run the other way.

Target: Cytochrome P450 3A4 (Homo sapiens) (UniProt P08684)
Assay: Cytochrome panel assay with activity outcomes
Details: recombinant CYP, pro-luciferin dealkylation, luminescence, p450-cyp3a4; series mostly up to 57.1 µM; activity, negative = inhibition: at the top concentration
% is set by controls: 0 for no effect and ±100 for the full control effect.

Chain of Cytochrome P450 3A4 (Homo sapiens) (P08684 whole entry, looked up): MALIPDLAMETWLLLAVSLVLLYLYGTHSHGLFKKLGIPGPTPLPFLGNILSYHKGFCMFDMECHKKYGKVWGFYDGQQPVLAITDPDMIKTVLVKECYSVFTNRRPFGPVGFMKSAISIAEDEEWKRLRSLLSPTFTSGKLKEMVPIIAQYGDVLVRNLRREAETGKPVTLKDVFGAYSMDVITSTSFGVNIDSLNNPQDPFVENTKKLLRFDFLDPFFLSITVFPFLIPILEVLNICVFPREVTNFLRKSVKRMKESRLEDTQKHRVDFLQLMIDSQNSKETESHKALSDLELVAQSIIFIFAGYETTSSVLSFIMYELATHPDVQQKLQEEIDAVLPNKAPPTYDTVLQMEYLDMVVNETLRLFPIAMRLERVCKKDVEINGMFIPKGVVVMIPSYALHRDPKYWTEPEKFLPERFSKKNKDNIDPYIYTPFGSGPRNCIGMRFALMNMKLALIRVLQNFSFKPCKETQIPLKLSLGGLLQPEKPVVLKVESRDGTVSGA

Row | Compound | AC50 | activity, negative = inhibition
1 | CCN(CC(=O)Nc1ccc(N2CCOCC2)cc1)Cc1nc2ccccc2c(=O)[nH]1 |  | -42.3%
2 | CCCCCCCCCn1cc(C(C)=O)c(=O)[nH]c1=O |  | -7.53% [at 2.29 µM]
3 | Cn1c(N)c(N=Nc2ccc(S(N)(=O)=O)cc2)c(=O)n(C)c1=O |  | -14.9% [at 11.4 µM]
4 | CO[C@H]1COC(=O)[C@@H](CCSC)NC(=O)C/C=C\[C@@H](C)[C@H](OC)COC(=O)[C@@H](OCc2ccccc2)/C=C\[C@@H]1C |  | -27.8% [at 11.4 µM]
5 | CCCCCc1nc2c(=O)[nH]c3ccccc3c2o1 |  | -8.01%
6 | O=C(NCCN1CCCCC1)c1ccc(I)cc1 |  | -0.633%
7 | NCCCCC(=O)O |  | -3.14%
8 | Cc1[nH]c2ccccc2c1-c1cc(-c2cc(-c3c(C)[nH]c4ccccc34)on2)no1 |  | -5.38% [at 11.4 µM]
9 | O=c1c(-c2ccc(F)cc2)nc2cnc(N3CCNCC3)nc2n1Cc1ccc(F)cc1 | 7.94 µM (active) | 
10 | CCSc1nnc(NC(=O)C(C(F)(F)F)C(F)(F)F)s1 |  | -17%
11 | CCCCCCCC/C=C\CCCCCCCC(=O)N[C@@H](CO)Cc1ccc(O)cc1 | 10 µM (active) | 
12 | Cc1cccc(CNc2ncnc3ccc(-c4ccc(C(=O)N(C)C)cc4)cc23)c1 | 2 µM (active) | 
13 | COc1ccc(OC[C@@H](CO)OC)cc1 |  | -12.9% [at 11.4 µM]
14 | O=C(O)C(Cc1ccccc1)Cc1ccccc1 |  | 5.23% [at 11.4 µM]
15 | O=C1[C@H]2[C@H]3[C@H](O)[C@H](O)C/C(=N/OCc4ccccc4)[C@@H]3CC[C@@H]2C(=O)N1Cc1ccc2c(c1)OCO2 | 2 µM (active) | 
16 | N#Cc1ccc(CN2CC3(CCN(C(=O)c4cc(C(F)(F)F)cc(C(F)(F)F)c4)CC3)C2)cc1 |  | -22.2%
17 | CCc1cc2c(nc1CC)CCN(CC/C(C)=N/O[C@@H]1O[C@H](COC(C)=O)[C@H](OC(C)=O)[C@H](OC(C)=O)[C@H]1OC(C)=O)C2 |  | -28.1% [at 11.4 µM]
18 | Cc1noc(C)c1C(=O)N1CCC[C@@]2(CCN(Cc3ccccc3)C2)C1 | 12.6 µM (active) | 
19 | CC(C)(C)C(=O)NC(c1ccc(Cl)cc1)[C@]1(C)C[C@H]1C1CCCCC1 (some centres undefined) | 12.6 µM (active) | 
20 | O=[n+]1c2c(n([O-])c3cc(F)c(F)cc31)CCCC2 |  | 4.83%
21 | COc1cccc(-c2ccc3ncnc(NCc4cccnc4)c3c2)c1 | 1 µM (active) | 
22 | CS(=O)(=O)Nc1cccc(-c2nc(NCc3cccs3)c3ccccc3n2)c1 | 3.16 µM (active) | 
23 | CC(C)c1cccc2nc3c(c([Si](C)(C)C)c12)Cn1c-3cccc1=O | 10 µM (active) | 
24 | CCOC(=O)c1cc(C(=O)OCC)cc(-n2cc(O)c(C(=O)OCC)n2)c1 |  | -9.96%
25 | Cc1ccc(S(=O)(=O)Nc2cc(=O)[nH]c3c2CCC3)cc1 | 3.16 µM (active) | 

Row | Compound | AC50 | activity, negative = inhibition
26 | COc1ccc(/C=C(\C#N)C(N)=O)c(OC)c1 | 2.51 µM (active) | 
27 | COc1nc(Oc2ccc(/C=N/O)cc2)nc(N(C)C)n1 |  | -3.18% [at 2.29 µM]
28 | Cc1ccc(S(=O)(=O)N(C)c2cc(S(=O)(=O)N3CCC(C)CC3)c(C)cc2C)cc1 | 2.51 µM (active) | 
29 | CC[C@H](CN(C)C)C(=O)c1ccco1 |  | -7.24% [at 11.4 µM]
30 | CN(C)C(=O)c1ccc(-c2nc(NC3CCNCC3)c3ccccc3n2)cc1 |  | 19.7%
31 | CS(=O)(=O)N1CCC2(CC1)CN(c1ccc(-c3ccccc3)cc1)C2 |  | -13.5%
32 | CCC1(C)Nc2ccccc2C(=O)N1O (centres undefined) |  | 8.28%
33 | Cc1cccc(NC(=S)N/N=C/c2ccc([N+](=O)[O-])s2)c1 | 22.4 µM (active) | 
34 | COc1ccc(N2CCN(Cc3nc4c(c(=O)n(C)c(=O)n4C)n3CC(C)=O)CC2)cc1 |  | -22.5%
35 | CC1(C)C2([N+](=O)[O-])CN3CC1([N+](=O)[O-])CN(C2)C31CCCC1 |  | 4.06%
36 | CCCCN(Cc1ccccc1)C(=O)c1cnc2n(c1=O)CCS2 |  | -24.7%
37 | Cc1cnc(CNc2ncnc3ccc(-c4cccc(C#N)c4)cc23)cn1 | 3.16 µM (active) | 
38 | O=C(NC(=S)Nc1ccc(Br)cn1)c1cncc(Br)c1 |  | -24.4% [at 2.29 µM]
39 | Cc1ccc(C2CC(=O)c3cnc(N4CCc5ccccc5C4)nc3C2)cc1 (centres undefined) |  | -6% [at 2.29 µM]
40 | COc1ccc2[nH]cc(CCNc3ncncc3-c3ccc(N(C)C)cc3)c2c1 | 0.501 µM (active) | 
41 | CCc1ccc(C2=Nn3c(nnc3-c3cccs3)SC2)cc1 | 25.1 µM (active) | 
42 | O=C(Nc1ccc(Oc2ccccc2)cc1)C1CCN(c2c3c(nc4ncnn24)CCC3)CC1 |  | -19%
43 | O=C(COC(=O)c1cnccn1)NCc1ccccc1 |  | -20.5% [at 11.4 µM]
44 | C[C@@H](C(=O)O)c1ccc(C[C@@H]2CCCC2=O)cc1 |  | 7.6%
45 | Cc1ccc(C(CC(N)=O)c2ccco2)cc1 (centres undefined) |  | -1.79%
46 | Cc1ccc(COc2coc(CO)cc2=O)cc1 |  | -20.6%
47 | CC(C)NC(=O)N1CCCC2(CCN(S(=O)(=O)c3ccccc3)CC2)C1 | 7.94 µM (active) | 
48 | O=C(NCC1COc2ccccc2O1)C1CCN(S(=O)(=O)c2cccc3nsnc23)CC1 (centres undefined) | 20 µM (active) | 
49 | C=CCn1c(SCC(=O)N2CC(=O)Nc3ccccc32)nc2scc(-c3ccccc3)c2c1=O | 2.82 µM (active) | 
